# Data reported in the supplement of paper PMC8728848.
# Only a selection was taken, and the strongest signals are over-represented in it overall.
# B1: SSR1 (Sclerotium rolfsii), A0A0M3KL30 (protein)
# chain: TYKITVRVYQTNPDAFFHPVEKTVWKYANGGTWTITDDQHVLTMGGSGTSGTLRFHADNGESFTATFGVHNYKRWCDIVTNLAADETGMVINQQYYSQKNREEARERQLSNYQVKNAKGRNFQIVYTEAEGNDLHANLIIG
# Assays:
# Test in all cases: glycan array binding signal (z-score within array); higher = stronger binding
# Conditions in all cases: glycan notation: IUPAC condensed, linker removed
# [1] = target: Fuc(a1-2)Gal(b1-3)GalNAc(b1-4)[Neu5Ac(a2-3)]Gal(b1-4)Glc
# Summary of the method: (§1)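 From the Consortium for Functional Glycomics database, 3228 arrays were curated, keeping only those whose protein sequence was available. Binding is given as a within-array Z-score averaged across arrays sharing a protein sequence and across linkers. Negative Z-scores can be read as non-binding.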
# [2] = target: Fuc(a1-2)Gal(b1-3)GlcNAc(b1-3)[Gal(b1-4)GlcNAc(b1-6)]Gal(b1-4)Glc
# Summary of the method: as §1
# [3] = target: Fuc(a1-2)Gal(b1-4)GlcNAc(b1-3)Gal(b1-4)GlcNAc
# Summary of the method: as §1
# [4] = target: Fuc(a1-2)Gal(b1-4)GlcNAc(b1-3)[Fuc(a1-3)[Gal(b1-4)]GlcNAc(b1-6)]Gal(b1-4)Glc
# Summary of the method: as §1
# [5] = target: Fuc(a1-2)Gal(b1-4)[Fuc(a1-3)]GlcNAc(b1-3)Gal(b1-4)[Fuc(a1-3)]GlcNAc
# Summary of the method: as §1
# [6] = target: Fuc(a1-2)[Gal(a1-3)]Gal(b1-4)GlcNAc(b1-3)[Fuc(a1-2)[Gal(a1-3)]Gal(b1-4)GlcNAc(b1-6)]GalNAc
# Summary of the method: as §1
# [7] = target: Fuc(a1-2)[Gal(a1-3)]Gal(b1-4)GlcNAc(b1-6)GalNAc
# Summary of the method: as §1
# [8] = target: Fuc(a1-2)[GalNAc(a1-3)]Gal(b1-3)GlcNAc(b1-2)Man(a1-3)[Fuc(a1-2)[GalNAc(a1-3)]Gal(b1-3)GlcNAc(b1-2)Man(a1-6)]Man(b1-4)GlcNAc(b1-4)GlcNAc
# Summary of the method: as §1
# [9] = target: Fuc(a1-2)[GalNAc(a1-3)]Gal(b1-4)GlcNAc(b1-3)Gal(b1-4)GlcNAc
# Summary of the method: as §1
# [10] = target: Fuc(a1-3)[Gal(b1-4)]GlcNAc(b1-2)Man(a1-3)[Fuc(a1-3)[Gal(b1-4)]GlcNAc(b1-2)Man(a1-6)]Man(b1-4)GlcNAc(b1-4)[Fuc(a1-6)]GlcNAc
# Summary of the method: as §1
# [11] = target: Fuc(a1-3)[Gal(b1-4)]GlcNAc(b1-6)GalNAc
# Summary of the method: as §1
# [12] = target: Gal(a1-3)Gal(b1-4)GlcNAc(b1-2)Man(a1-3)[Gal(a1-3)Gal(b1-4)GlcNAc(b1-2)Man(a1-6)]Man(b1-4)GlcNAc(b1-4)GlcNAc
# Summary of the method: as §1
# [13] = target: Gal(b1-3)[Fuc(a1-4)]GlcNAc
# Summary of the method: as §1
# [14] = target: Gal(b1-3)[Neu5Ac(a2-6)]GalNAc
# Summary of the method: as §1
# [15] = target: Gal(b1-4)GlcNAc(b1-2)Man(a1-3)[Gal(b1-4)GlcNAc(b1-2)Man(a1-6)]Man(b1-4)GlcNAc(b1-4)GlcNAc
# Summary of the method: as §1
# [16] = target: Gal(b1-4)GlcNAc(b1-2)Man(a1-3)[Gal(b1-4)GlcNAc(b1-2)Man(a1-6)][GlcNAc(b1-4)]Man(b1-4)GlcNAc(b1-4)[Fuc(a1-6)]GlcNAc
# Summary of the method: as §1
# [17] = target: Gal(b1-4)GlcNAc(b1-2)Man(a1-3)[GlcNAc(b1-4)][Gal(b1-4)GlcNAc(b1-2)Man(a1-6)]Man(b1-4)GlcNAc(b1-4)GlcNAc
# Summary of the method: as §1
# [18] = target: Gal(b1-4)GlcNAc(b1-2)Man(a1-6)Man(b1-4)GlcNAc(b1-4)GlcNAc
# Summary of the method: as §1
# [19] = target: Gal(b1-4)GlcNAc(b1-2)Man(a1-6)[GlcNAc(b1-2)Man(a1-3)]Man(b1-4)GlcNAc(b1-4)GlcNAc
# Summary of the method: as §1
# [20] = target: Gal(b1-4)GlcNAc(b1-3)Gal(b1-3)GalNAc
# Summary of the method: as §1
# [21] = target: Gal(b1-4)GlcNAc(b1-3)Gal(b1-4)GlcNAc(b1-3)Gal(b1-4)GlcNAc(b1-2)[Gal(b1-4)GlcNAc(b1-3)Gal(b1-4)GlcNAc(b1-3)Gal(b1-4)GlcNAc(b1-6)]Man(a1-6)[Gal(b1-4)GlcNAc(b1-3)Gal(b1-4)GlcNAc(b1-3)Gal(b1-4)GlcNAc(b1-2)Man(a1-3)]Man(b1-4)GlcNAc(b1-4)[Fuc(a1-6)]GlcNAc
# Summary of the method: as §1
# [22] = target: Gal(b1-4)GlcNAc(b1-3)Gal(b1-4)GlcNAc(b1-3)GalNAc
# Summary of the method: as §1
# Gal6S(b1-4)Glc = target: Gal6S(b1-4)Glc
# Summary of the method: as §1
# Gal6S(b1-4)GlcNAc = target: Gal6S(b1-4)GlcNAc
# Summary of the method: as §1
# [23] = target: GlcNAc(a1-3)Gal(b1-4)GlcNAc
# Summary of the method: as §1
# [24] = target: GlcNAc(a1-4)Gal(b1-4)GlcNAc
# Summary of the method: as §1
# [25] = target: GlcNAc(a1-4)Gal(b1-4)GlcNAc(b1-3)Gal(b1-4)Glc
# Summary of the method: as §1
# [26] = target: GlcNAc(a1-4)Gal(b1-4)GlcNAc(b1-3)Gal(b1-4)GlcNAc
# Summary of the method: as §1
# [27] = target: GlcNAc(a1-4)Gal(b1-4)GlcNAc(b1-3)Gal(b1-4)GlcNAc(b1-3)Gal(b1-4)GlcNAc
# Summary of the method: as §1
# [28] = target: GlcNAc(a1-4)Gal(b1-4)GlcNAc(b1-3)Gal(b1-4)[Fuc(a1-3)]GlcNAc(b1-3)Gal(b1-4)[Fuc(a1-3)]GlcNAc
# Summary of the method: as §1
binder,measurement,setting,value
B1,glycan array binding signal (z-score),[1],-0.338
same,glycan array binding signal (z-score),[2],-0.321
same,glycan array binding signal (z-score),[3],-0.335
same,glycan array binding signal (z-score),[4],-0.328
same,glycan array binding signal (z-score),[5],-0.306
same,glycan array binding signal (z-score),[6],-0.325
same,glycan array binding signal (z-score),[7],-0.34
same,glycan array binding signal (z-score),[8],0.338
same,glycan array binding signal (z-score),[9],0.292
same,glycan array binding signal (z-score),[10],-0.33
same,glycan array binding signal (z-score),[11],-0.33
same,glycan array binding signal (z-score),[12],-0.321
same,glycan array binding signal (z-score),[13],-0.333
same,glycan array binding signal (z-score),[14],0.823
same,glycan array binding signal (z-score),[15],-0.338
same,glycan array binding signal (z-score),[16],-0.334
same,glycan array binding signal (z-score),[17],-0.342
same,glycan array binding signal (z-score),[18],-0.337
same,glycan array binding signal (z-score),[19],3.01
same,glycan array binding signal (z-score),[20],1.12
same,glycan array binding signal (z-score),[21],-0.33
same,glycan array binding signal (z-score),[22],0.602
same,glycan array binding signal (z-score),Gal6S(b1-4)Glc,-0.323
same,glycan array binding signal (z-score),Gal6S(b1-4)GlcNAc,-0.336
same,glycan array binding signal (z-score),[23],3.12
same,glycan array binding signal (z-score),[24],3.11
same,glycan array binding signal (z-score),[25],3.37
same,glycan array binding signal (z-score),[26],4.43
same,glycan array binding signal (z-score),[27],6.33
same,glycan array binding signal (z-score),[28],3.01
